# Source: the supplement of paper PMC3724861
# Shown is part of a subset that was picked to be rich in hits. How many sequences the whole screen found active is unknown. Unmarked numbers belong to inactive results.
# Test system: T1, Caupolican (Caup) homeodomain DNA-binding domain
# T1 sequence: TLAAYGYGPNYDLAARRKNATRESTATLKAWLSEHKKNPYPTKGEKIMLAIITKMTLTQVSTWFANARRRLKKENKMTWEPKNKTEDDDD
# Assay: PBM E-score (8-mer, recovered from the published 9-mer minima) (E-score (dimensionless, -0.5 to 0.5)); Drosophila protein; higher = stronger relative binding preference, active = 0.31 or more
# Procedure: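 Protein binding microarray (PBM): in vitro transcribed/translated Caupolican (Caup) homeodomain DNA-binding domain (residues 214-303) applied at 100 nM to a universal 8-mer PBM array (Agilent AMADID 015681). The 8-mer enrichment score (E-score, range -0.5 to 0.5) was computed, and each 9-mer score is the minimum E-score of its two constituent 8-mers. The E-score is the same for a 9-mer and its reverse complement; 0.31 is the stated binding threshold.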
row,Sequence,PBM E-score
1,AGTCCATG,0.0703
2,ACGTAACA,0.263
3,ATTTACAA,0.361 (active)
4,AAATGTCG,0.144
5,CGATCATA,0.0822
6,CTGTTTTA,0.107
7,ACCATGGA,0.0206
8,GTGACATA,0.312 (active)
9,ATTCTCCG,-0.0182
10,GTTGTCAA,0.339 (active)
11,ATCGTACC,-0.0488
12,AATGTACG,0.153
13,CCAGTGGA,-0.117
14,CGTACAGA,0.142
15,CATGTCAC,0.446 (active)
16,AAACATCC,0.258
17,GACACGGA,0.286
18,ATGTAAAA,0.354 (active)
19,CACGGGAA,-0.0415
20,CATACACC,0.15
21,GCACACAC,0.0659
22,AAACATTT,0.252
23,ACCTGTAG,0.0685

row,Sequence,PBM E-score
1,CACACGGA,0.00106
2,GGACATAC,0.179
3,AATACAAT,0.226
4,ACGAACAA,0.298
5,GGGTGTGA,-0.0838
6,ACACAATG,0.273
7,CCGTGTAC,0.411 (active)
8,CTACTACA,0.305
9,GATCTCGC,-0.112
10,CTAACGAG,0.0026
11,GTAACATA,0.345 (active)
12,ACCTTGTA,0.412 (active)
13,ACTACAAG,≥ 0.378 (active)
14,GATGTTCA,0.303
15,CGCGTAGC,-0.153
16,GTGACCTA,0.0131
17,GCATGGAC,-0.00539
18,CAATGTAA,0.312 (active)
19,GTTCATGA,0.115
20,TAGGTACA,0.271
21,AACGCTGG,-0.0926
22,AGGTACAC,0.297
23,ACCATGGC,0.0502

row,Sequence,PBM E-score
1,ATGTAATG,0.37 (active)
2,GAACACAC,0.217
3,ATGAAAAA,0.0536
4,CGTACACG,0.341 (active)
5,AATGTCTA,0.242
6,CCTGGTGA,-0.102
7,ATATATTC,0.192
8,CAAGTACA,0.342 (active)
9,GGACACAA,0.204
10,ACAATTCG,0.163
11,GTATTACA,0.288
12,AATCATGG,0.0994
13,ATGTAAAT,0.352 (active)
14,AATACACC,0.292
15,AGACATAC,0.222
16,CCAACATA,0.211
17,AATGTTGA,0.17
18,ACTGACCC,-0.14
19,CGAACATC,0.279
20,ATTGTACG,0.203
21,AATGGCTC,-0.0437
22,AGCGCAAG,-0.181
23,CAATAGCC,0.0422

row,Sequence,PBM E-score
1,TCTGTCAA,0.157
2,AGGTACAA,0.345 (active)
3,ACTCCTTG,0.0436
4,CCTCCACA,-0.164
5,AAACGTTG,-0.0301
6,AAGAACAA,0.259
7,AATCACTG,0.0918
8,GACTAGGC,-0.0927
9,AAATGCAA,0.0939
10,AGACATGC,0.303
11,CTCTCCTC,-0.078
12,TGACAACA,0.377 (active)
13,GAGCTAAC,-0.0389
14,GCTTGTCA,0.352 (active)
15,ACATGTGC,0.351 (active)
16,AAGCATGC,0.122
17,AATGGATA,0.0292
18,CACGTGTA,0.329 (active)
19,ACCATAAT,0.119
20,CTATACGA,0.0334
21,AATTCAAG,0.118
22,GTTTTTGA,0.084
23,ATGTCAGG,0.209

row,Sequence,PBM E-score
1,GCGTACGC,-0.112
2,ACCATGGT,0.127
3,GAGTGCAA,0.065
4,CTCCGGAA,-0.126
5,AACACGGT,0.351 (active)
6,ACGTGGTA,0.132
7,AAATATGT,0.335 (active)
8,AATGATAA,0.141
9,ATGTTAAG,0.283
10,ACCCTGGG,-0.105
11,ACGTTTGG,0.0157
12,GAACATGC,0.354 (active)
13,AAGTACTA,0.197
14,ATTGTCAC,0.224
15,CCATGGTA,0.133
16,AGATACAT,0.368 (active)
17,AAATTACG,0.0367
18,GCCTTGAA,-0.119
19,ATTATCGC,0.0263
20,ACCAGGGC,-0.112
21,CTCGACTC,-0.0783
22,GTATGAGA,0.0966
23,CCTCTGTC,-0.0145
